# In PubChem BioAssay AID1259422 (The Scripps Research Institute Molecular Screening Center, 2018):
# Values joined by “and” are separate entries in the source; they are usually repeats but may differ in a detail not shown here. Equal values may be shown once. Out of some 640,000 compounds screened, about 9,300 (1.5%) were called active. Shown is part of a subset that was picked to be rich in actives. A number with no mark means an inactive call. Cut-off read from the data, not from the text of the source: active = inhibition above about 32%; inactive = the rest.
# Test: TEAD-YAP interaction inhibition, primary screen, TEAD-YAP interaction inhibitor project, luminescence, HEK-TIYL cells (AID 1259422);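 note: 0% = median of test compound wells and 100% = reference inhibitor wells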
# Details: TEAD-Gal4/YAP UAS-luciferase luminescence, at 9.12 µM, active compounds read high
row,SMILES,inhibition
1,COc1ccc(Cc2nc3sc4c(c3c(=O)n2N)CCCC4)cc1OC,29.2%
2,O=C(N/N=C/c1cc(Br)ccc1O)c1cc(Br)ccc1O,-12%
3,c1ccc2c(N3CCCCCC3)nc(CN3CCCCC3)nc2c1,3.64%
4,O=C(CO/N=C/c1ccccc1)N=Nc1c(O)[nH]c2ccccc12,5.66%
5,O=C(Cc1ccc([N+](=O)[O-])cc1)Nc1ccccc1Cl,-21.8%
6,CCOC(=O)C1=CN(Cc2ccc(F)cc2)C=C(C(=O)OCC)C1c1ccc(Cl)cc1,1.74%
7,CCOc1cc(C2C=C(c3cccc([N+](=O)[O-])c3)Nc3ncnn32)ccc1OC(F)F (centres undefined),-5.43%
8,CCOc1ccc(-c2cn(-c3ccc(OC)cc3)c(SCC(=O)Nc3ccccc3C)n2)cc1,-24.2%
9,CC(C)(C)c1ccc(C(=O)NNC(=O)c2ccccn2)cc1,41.6% (active)
10,O=C1NC(=Nc2ccc(F)cc2)S/C1=C\c1cccs1,7.85%
11,COc1ccc(-c2csc(N3CCC(C)CC3)n2)cc1,-61.1%
12,COc1cccc(-n2cc(CN(C)C3CCC(=O)N(Cc4ccccc4F)CC3)cn2)c1 (centres undefined),8.57%
13,Cc1ccc(C)c(OCC(=O)NC(C)(C)C)c1,1.69%
14,Cc1cc(N2CCCC2)nc(Nc2ccc(NC(=O)c3c(F)cccc3Cl)cc2)n1,42% (active)
15,COc1ccc(-c2cnnc(N(C)Cc3cnn(C)c3)n2)cc1,36.4% (active)
16,N#CC1(NS(=O)(=O)c2cc([N+](=O)[O-])ccc2Cl)CCCCC1,-2.76%
17,C/C=C/c1ccc(Oc2ccc([N+](=O)[O-])c3cnccc23)c(OC)c1,-0.05%
18,O=C(Nc1sc2c(c1C(=O)O)CCCC2)c1cc2ccccc2o1,50.1% (active)
19,Cc1ccc(C(=O)Nc2ncc(Cc3ccc(Cl)cc3)s2)o1,-24.8%
20,CCCOC(=O)c1[nH]c2c(c1C)C(=O)CC(c1cccs1)C2 (centres undefined),54.8% (active)

row,SMILES,inhibition
1,COc1ccc(Cn2c(SCC(=O)NCCc3ccc(OC)c(OC)c3)nc3ccsc3c2=O)cc1,11.1%
2,O=C(O)c1cccc(OCC(O)Cn2cnc3ccccc32)c1 (centres undefined),10%
3,O=C(NNS(=O)(=O)c1cccc([N+](=O)[O-])c1)C1CCCCC1,-1.44%
4,O=C1NC(=S)S/C1=C/c1ccc(-c2ccc3c(c2)COC3=O)o1,-7.22%
5,COc1ccc(NC(=O)Cc2coc3ccc(C)cc23)cc1,-3.85%
6,COC(=O)/C=C1/C(=O)Nc2ccccc21,63.4% (active)
7,CC1=C(C(=O)Nc2ccc(Cl)cc2)C(c2c(Cl)cccc2Cl)NC(=O)N1 (centres undefined),37.4% (active)
8,COc1ccccc1N1CCN(C(=O)COc2ccc(Cl)cc2C)CC1,58.5% (active)
9,COc1cc(/C=C2/SC(=O)N(C)C2=O)cc(Br)c1OC,-1.8%
10,COc1ccc(CCNC(=O)CSc2cn(C)c3ccccc23)cc1OC,-1.21%
11,COC(=O)c1ccc2c(c1)C(=O)/C(=C\c1ccccc1O)O2,-31.1%
12,CCOC(=O)N/N=C/c1ccc(OS(=O)(=O)c2ccc(C)cc2)c(OC)c1,3.61%
13,COc1cccc(NC(=O)Cn2c(=O)c(C(F)(F)F)nc3ccccc32)c1,5.63%
14,CCS(=O)(=O)N1CCN(c2cccc(Cl)c2)CC1,4.72%
15,CC(C)(C)c1ccc(C(=O)NNC(=O)C(=O)NCc2ccccc2)cc1,-5.07%
16,Nc1nc(NCCCN2CCCC2=O)cc(Nc2ccccc2)n1,-3.84% and 0.61%
17,CCOc1cc(/C=C2/N=C(c3ccc(Cl)cc3)OC2=O)ccc1OCc1ccc(Cl)cc1,-7.55%
18,Cc1nc(Oc2cc3sc(C)nc3c3sccc23)c2c3c(sc2n1)CCCC3,4.62%
19,CC(C)C(O)c1ccc2c(c1)CN(Cc1cccc(OCCO)c1)CCO2 (centres undefined),1.92%
20,Cc1cc(C(=O)NC(C)c2ccccc2)c2ccccc2n1 (centres undefined),5.1%

row,SMILES,inhibition
1,COc1cccc(OCC(=O)N2CCC3(CC2)OCc2ccccc2O3)c1,-8.9%
2,N#C/C(=C\c1ccc(N2CCOCC2)cc1)c1ccccn1,90.2% (active)
3,CCOC(=O)c1cnc2c(Cl)c(Cl)ccc2c1NCCN(C)C,-5.54%
4,COc1cc(NC(=O)c2sc3[nH]c(=O)c(C(=O)O)cc3c2N)c(OC)cc1Cl,-5.84%
5,COc1ccc(OC)c(NC(=O)CSc2nc3cc(OC)ccc3cc2C#N)c1,6.71%
6,Cc1nc2ccccn2c1C(=O)NCc1nc(-c2ccccc2)no1,36.5% (active)
7,CCN1CCN(CC(=O)NCc2ccccc2Cl)C(=O)C1=O,2.39%
8,Cc1ccccc1-n1c(SCC(=O)c2c[nH]c3ccccc23)nnc1-c1cccnc1,48.9% (active)
9,CNC(=O)c1cc(F)ccc1Nc1cc(Nc2ccc3nc[nH]c3c2)ncc1C(F)(F)F,-9.89%
10,COc1cc(Br)cc(/C=N\NC(=O)c2ccc(C)nc2)c1O,35.4% (active)
11,O=C(Nc1ccc(Cl)c(C(=O)O)c1)c1ncn[nH]1,1.11%
12,O=C(CSc1nc(=O)[nH]c2c1CCC2)N1CCCCCC1,1.26%
13,O=C(CCc1nnc(-c2ccccc2)o1)NCCc1ccccc1Cl,-37.1%
14,CCN(CC(=O)Nc1ccccc1OC)Cc1nc2scc(-c3ccccc3)c2c(=O)[nH]1,-1.6%
15,Cc1ccc(NC(=O)CCn2cccc2)c(C)c1,-10.1%
16,O=C1CN(c2ccccc2F)C(=O)CN1/N=C/c1ccccc1Cl,-10.8%
17,COc1ccc(C(=O)Nc2ccc3nc(N4CCCCC4)cc(C)c3c2)cc1OC,-0.5%
18,COc1cccc(-c2cnn3c(N4CCC(O)CC4)ccnc23)c1,21.5%
19,COc1cccc(/C=N/NC(=O)c2ccccc2I)c1O,13.4%
